# Data from PubChem BioAssay AID1159580 (chemical genetic matrix, 2015).
# The campaign covered roughly 5,500 compounds. About 2,000 (36%) were called active. Another 18% or so got no clear call; they are omitted. This is one part of the list. Values without a mark were called inactive. Cut-off read from the data, not from the text of the source: active = normalized growth mostly below about 0.91 (no sharp cut-off); inconclusive = no clear call, values can overlap the other calls; inactive = mostly above about 0.92.
# Experiment: chemical genetic growth profiling, strain panel (AID 1159580);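 note: tested at 20 µM; growth read once vehicle control cultures reached saturation at 30 °C; 1 = growth at the plate median or of vehicle wells; lower values mean less growth of the strain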
# Conditions: S. cerevisiae deletion strains, growth OD
# [1] = locus YBR021W, strain FUR4, hits give low values
# [2] = locus YBR229C, strain ROT2, hits give low values
# [3] = locus YCL029C, strain bik1, hits give low values
# [4] = locus YDL035C, strain GPR1, hits give low values
# [5] = locus YDL074C, strain BRE1, hits give low values
# [6] = locus YDL101C, strain DUN1, hits give low values
# [7] = locus YDL185W, strain tfp1, hits give low values
# [8] = locus YDL192W, strain arf1, hits give low values
# [9] = locus YDR101C, strain arx1, hits give low values
# [10] = locus YDR150W, strain NUM1, hits give low values
# [11] = locus YDR162C, strain NBP2, hits give low values
# [12] = locus YDR318W, strain mcm21, hits give low values
# [13] = locus YDR388W, hits give low values
# [14] = locus YDR502C, strain sam2, hits give low values
# [15] = locus YEL061C, strain CIN8, hits give low values
# [16] = locus YER110C, hits give low values
# [17] = locus YER155C, strain BEM2, hits give low values
# [18] = locus YER167W, strain BCK2, hits give low values
# [19] = locus YGL078C, strain dbp3, hits give low values
# [20] = locus YGL086W, strain mad1, hits give low values
# [21] = locus YGL248W, strain PDE1, hits give low values
# [22] = locus YGR135W, strain pre9, hits give low values
# [23] = locus YGR229C, strain SMI1, hits give low values
# [24] = locus YGR252W, strain gcn5, hits give low values
# [25] = locus YHR030C, strain SLT2, hits give low values
# [26] = locus YHR079C, strain IRE1 (second series), hits give low values
# [27] = locus YHR094C, strain hxt1, hits give low values
# [28] = locus YHR129C, strain ARP1, hits give low values
# [29] = locus YHR200W, strain rpn10, hits give low values
# [30] = locus YIL066C, strain RNR3, hits give low values
# [31] = locus YIL073C, strain SPO22, hits give low values
# [32] = locus YIL125W, strain kgd1, hits give low values
# [33] = locus YIR030C, strain dcg1, hits give low values
# [34] = locus YJL095W, strain BCK1, hits give low values
# [35] = locus YJL134W, strain LCB3, hits give low values
# [36] = locus YJL168C, strain set2, hits give low values
# [37] = locus YJL187C, strain SWE1 (second series), hits give low values
# [38] = locus YJR043C, strain POL32, hits give low values
# [39] = locus YKL009W, strain mrt4, hits give low values
# [40] = locus YKL068W, hits give low values
# [41] = locus YKL085W, strain MDH1 (second series), hits give low values
# [42] = locus YKL085W, strain MDH1, hits give low values
# [43] = locus YKR001C, strain vps1, hits give low values
# [44] = locus YLR039C, strain RIC1, hits give low values
# [45] = locus YLR058C, strain SHM2, hits give low values
# [46] = locus YLR102C, strain apc9, hits give low values
# [47] = locus YLR268W, strain sec22, hits give low values
# [48] = locus YLR371W, strain rom2, hits give low values
# [49] = locus YLR418C, strain cdc73, hits give low values
# [50] = locus YML016C, strain PPZ1, hits give low values
# [51] = locus YML032C, strain rad52, hits give low values
# [52] = locus YML124C, strain tub3, hits give low values
# [53] = locus YMR078C, strain ctf18, hits give low values
# [54] = locus YMR223W, strain ubp8, hits give low values
# [55] = locus YMR307W, strain GAS1, hits give low values
# [56] = locus YNL067W, strain RPL9B, hits give low values
# [57] = locus YNL153C, strain GIM3, hits give low values
# [58] = locus YNL233W, strain BNI4, hits give low values
# [59] = locus YNL250W, strain rad50, hits give low values
# [60] = locus YNL271C, strain bni1, hits give low values
# [61] = locus YNL298W, strain CLA4, hits give low values
# [62] = locus YNL307C, strain MCK1, hits give low values
# [63] = locus YNR052C, strain pop2, hits give low values
# [64] = locus YOL006C, strain TOP1, hits give low values
# [65] = locus YOL147C, strain pex11, hits give low values
# [66] = locus YOR061W, strain CKA2, hits give low values
# [67] = locus YOR069W, strain VPS5, hits give low values
# [68] = locus YOR136W, strain idh2, hits give low values
# [69] = locus YOR144C, strain elg1, hits give low values
# [70] = locus YOR184W, strain ser1, hits give low values
# [71] = locus YOR316C, strain cot1, hits give low values
# [72] = locus YPR119W, strain clb2, hits give low values
# [73] = locus YPR141C, strain kar3, hits give low values
# [74] = locus YPR163C, strain tif3, hits give low values
# [75] = locus YPR167C, strain met16, hits give low values
# [76] = strain wtn01, hits give low values
structure (smiles),measurement,setting,value
COc1ccc(-c2c(O)c3cc4c(c(CC=C(C)C)c3oc2=O)OC(C)(C)CC4)cc1,normalized growth,[1],1.01
same,normalized growth,[2],0.996
same,normalized growth,[3],1.02
same,normalized growth,[4],1.01
same,normalized growth,[5],1.03
same,normalized growth,[6],1.01
same,normalized growth,[7],1.03
same,normalized growth,[8],1.03
same,normalized growth,[9],1.01
same,normalized growth,[10],1.01
same,normalized growth,[11],0.993
same,normalized growth,[12],1.01
same,normalized growth,[13],1.02
same,normalized growth,[14],1.02
same,normalized growth,[15],1.01
same,normalized growth,[16],1.03
same,normalized growth,[17],1.01
same,normalized growth,[18],1.01
same,normalized growth,[19],1.01
same,normalized growth,[20],1.03
same,normalized growth,[21],1
same,normalized growth,"locus YGR078C, strain PAC10, hits give low values",1.01
same,normalized growth,[22],1.03
same,normalized growth,[23],1.02
same,normalized growth,[24],1.02
same,normalized growth,[25],1.01
same,normalized growth,[26],1.01
same,normalized growth,[27],1.02
same,normalized growth,[28],1.01
same,normalized growth,[29],1
same,normalized growth,[30],1.01
same,normalized growth,[31],1.06
same,normalized growth,[32],1.02
same,normalized growth,[33],1.01
same,normalized growth,[34],1.01
same,normalized growth,[35],1.01
same,normalized growth,[36],1.02
same,normalized growth,[37],1.01
same,normalized growth,[38],1.01
same,normalized growth,[39],1.11
same,normalized growth,[40],1.01
same,normalized growth,[41],1.01
same,normalized growth,[42],1.01
same,normalized growth,"locus YKL190W, strain CNB1, hits give low values",1
same,normalized growth,[43],1.02
same,normalized growth,[44],1.02
same,normalized growth,[45],1.01
same,normalized growth,[46],1.01
same,normalized growth,"locus YLR262C, strain YPT6, hits give low values",1.07
same,normalized growth,[47],1.02
same,normalized growth,"locus YLR330W, strain CHS5, hits give low values",1.02
same,normalized growth,"locus YLR342W, strain FKS1 (second series), hits give low values",1.02
same,normalized growth,[48],1.02
same,normalized growth,[49],1.01
same,normalized growth,[50],1.01
same,normalized growth,[51],1.02
same,normalized growth,[52],1.01
same,normalized growth,[53],1.02
same,normalized growth,[54],1.01
same,normalized growth,"locus YMR263W, strain SAP30, hits give low values",1.01
same,normalized growth,[55],1.08
same,normalized growth,[56],1.01
same,normalized growth,"locus YNL128W, strain TEP1, hits give low values",1
same,normalized growth,[57],1
same,normalized growth,[58],1
same,normalized growth,[59],1.02
same,normalized growth,[60],1.01
same,normalized growth,[61],1.01
same,normalized growth,[62],1.02
same,normalized growth,[63],1.02
same,normalized growth,[64],1.17
same,normalized growth,"locus YOL012C, strain htz1",1.44
same,normalized growth,[65],1
same,normalized growth,[66],1
same,normalized growth,[67],1.01
same,normalized growth,[68],1.02
same,normalized growth,[69],0.999
same,normalized growth,[70],0.993
same,normalized growth,[71],1.02
same,normalized growth,"locus YPL241C, strain CIN2, hits give low values",1.01
same,normalized growth,[72],1.02
same,normalized growth,[73],1.02
same,normalized growth,[74],1.01
same,normalized growth,[75],1.01
same,normalized growth,[76],1.01
COc1c(CC=C(C)C)c2c(c3oc(=O)c(-c4ccc(O)cc4)c(O)c13)C=CC(C)(C)O2,normalized growth,[1],0.918
same,normalized growth,[2],1.01
same,normalized growth,[3],0.841 (active)
same,normalized growth,[4],0.918
same,normalized growth,[5],0.687 (active)
same,normalized growth,[6],0.964
same,normalized growth,[7],1.03
same,normalized growth,[8],0.875 (active)
same,normalized growth,[9],0.92
same,normalized growth,[10],1.03
same,normalized growth,[11],0.875
same,normalized growth,[12],0.896 (active)
same,normalized growth,[13],0.975
same,normalized growth,[14],0.94
same,normalized growth,[15],0.968
same,normalized growth,[16],0.986
same,normalized growth,[17],0.752 (active)
same,normalized growth,[18],0.951
same,normalized growth,[19],1
same,normalized growth,[20],0.937
same,normalized growth,[21],0.921
same,normalized growth,[22],0.989
same,normalized growth,[23],0.722 (active)
same,normalized growth,[24],1.02
same,normalized growth,[25],0.974
same,normalized growth,[26],0.979
same,normalized growth,[27],0.976
same,normalized growth,[28],0.899 (active)
same,normalized growth,[29],0.908 (active)
same,normalized growth,[30],0.903
same,normalized growth,[31],0.952
same,normalized growth,[32],0.957
same,normalized growth,[33],0.953
same,normalized growth,[34],0.74 (active)
same,normalized growth,[35],1.01
same,normalized growth,[36],0.961
same,normalized growth,[37],0.945
same,normalized growth,[38],0.947
same,normalized growth,[39],0.985
same,normalized growth,[40],1.01
same,normalized growth,[41],0.958
same,normalized growth,[42],0.958
same,normalized growth,[43],0.869 (active)
same,normalized growth,[44],0.889
same,normalized growth,[45],0.912
same,normalized growth,[46],0.978
same,normalized growth,[47],0.853 (active)
same,normalized growth,[48],0.769 (active)
same,normalized growth,[49],0.649 (active)
same,normalized growth,[50],0.992
same,normalized growth,[51],0.896 (active)
same,normalized growth,[52],0.983
same,normalized growth,[53],0.98
same,normalized growth,[54],0.925
same,normalized growth,[55],0.773
same,normalized growth,[56],0.97
same,normalized growth,[57],0.922
same,normalized growth,[58],0.881
same,normalized growth,[59],1.04
same,normalized growth,[60],0.998
same,normalized growth,[61],0.989
same,normalized growth,[62],0.677 (active)
same,normalized growth,"locus YNL322C, strain KRE1, hits give low values",0.972
same,normalized growth,[63],0.917
same,normalized growth,[64],0.779
same,normalized growth,"locus YOL012C, strain htz1",0.812
same,normalized growth,[65],0.902 (active)
same,normalized growth,[66],0.982
same,normalized growth,[67],0.997
same,normalized growth,[68],0.934
same,normalized growth,[69],0.968
same,normalized growth,[70],0.476 (active)
same,normalized growth,[71],0.976
same,normalized growth,[72],0.977
same,normalized growth,[73],1
same,normalized growth,[74],0.84 (active)
same,normalized growth,[75],0.938
same,normalized growth,[76],0.905
